Experimental data from PubChem BioAssay (NCI).
The panel holds about 83,000 compounds, 20% with a hit somewhere; the sample as a whole holds those more often.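 Step 1: grow cells in 96-well plates. Step 2: add test compound at a single concentration. Step 3: incubate 48 h. Step 4: record percent growth.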 Unmarked numbers belong to inactive results. Activity calls are given as the source filed them. Rule for the calls: active = growth percent below 10; inactive = the rest.

These compounds were tested on SF-539 CNS (assay: NCI-60 one-dose screen, 48 h (100 = growth as untreated, 0 = no growth, -100 = all killed)). Details: 10 µM unless noted.
Work on `CC(C)(C)n1cc(-c2ccnc(NCCCNS(=O)(=O)c3cccc(F)c3)c2)c(-c2cccc(O)c2)n1` yielded a growth of 39.3%.
`Cc1ccc(N2CCN(C(C)C(N)=O)CC2)cc1` (centres undefined) showed a growth of 110%.
For `NC(N)=N/N=C/c1ccc(-c2ccc(-c3cc(Cl)cc(Cl)c3)s2)cc1`, the growth was -3.6% (active).
For `Cc1ccc2nc(-c3cc4c([nH]c5ccccc54)c(-c4ccc(F)c(F)c4)n3)[nH]c2c1`, the growth was 89.5%.
Compound `CNc1ccc(Br)c2c1C(=O)c1ccccc1C2=O` has a growth of 103%.
`O=C(O)c1cn(C2CC2)c2cc(N3CCN(C(=O)/C=C/c4ccc(Cl)cc4)CC3)c(F)cc2c1=O` gave a growth of 72.2%.
With `CCC1=CCC[C@@]2(C)CCC[C@@]3(C)CCCC(C)(C)[C@]1([O-])[O+]32` the growth was 103%.
With `O=c1[nH]c(-c2ccccc2)nc(CN2CCCCC2)c1O` the growth was 108%.
`Cc1ccc(Nc2nnc(-c3ccc(Cl)cc3)o2)c(C)c1` showed a growth of 79%.
In the case of `O=C(N/N=C/C=C\c1ccccc1)C(=O)N/N=C/C=C/c1ccccc1`, the growth is reported as 114%.
`COc1cc(-c2nc(N=Nc3c(O)[nH]c4ccc(Br)cc34)[nH]c(=O)c2C#N)cc(OC)c1OC` showed a growth of 96%.
Work on `O=C(NNC(=O)N1c2ccccc2C=Cc2ccccc21)c1ccc2ccccc2c1` yielded a growth of 92.2%.
`COc1cccc(-c2nc3sccn3c2-c2ccnc(NCCCNS(=O)(=O)c3ccc(C(F)(F)F)cc3)c2)c1` was tested, and the growth was 55.1%.
For `c1cc(C2=N[C@@H]3c4ccccc4C[C@@H]3O2)nc(C2=N[C@@H]3c4ccccc4C[C@@H]3O2)c1`, the growth was 97%.
